Only some compounds are listed: those with a hit (about 1.5% of all), similar ones and a draw of the others.
ABCB6 inh 2: inhibitors of human ABC transporter ABCB6. Q9NP58. K562-ABCB6 porphyrin accumulation, flow cytometry, 1 h; stronger effect = lower value. fluorescence ratio to DMSO, % at 10 µM. 360,000 tested, 0.19% active. AID 602162;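 active means fluorescence ratio to DMSO below 75%, the collection mean minus 3 SD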;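 further: signal is porphyrin accumulated inside mitochondria; lower ratio means ABCB6 inhibition with less porphyrin fluorescence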
TMEM16A inh: mouse TMEM16A channel inhibition, primary screen; Q8BHY3; HEK293 TMEM16A/YFP iodide influx fluorescence, ionomycin; normalized B-score (activity score, 25-100; higher = stronger inhibition) at 10 µM; 310,000 tested, 1.2% active; AID 588511;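 active means ratio plate-corrected score three or more library SD toward inhibition, starting fluorescence score within five deviations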;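 further: score derived from kinetic fluorescence span divided by baseline fluorescence per well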
iPSC survival up: hiPSC single-cell survival enhancement | ATPlite luminescence; 100% = ROCK inhibitor wells, 0% = DMSO | survival enhancement, % at 20 µM | 360,000 tested, 0.044% active; in the data active means survival enhancement above about 18%;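 further: cells exposed to compounds for 16 hours before the ATP read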
DAGLB inh: diacylglycerol lipase beta (human) inhibition; 340,000 tested, 0.059% active; inhibition, % at 5.17 µM; Q8NCG7; HEK293T DAGLB membrane lysate, EnzChek fluorogenic substrate; in the data active means inhibition above about 34%
TMEM16A act: activates or potentiates the mouse TMEM16A chloride channel. HEK293 TMEM16A/YFP-H148Q/I152L, iodide quench fluorescence; stronger effect = lower value. B-score at 10 µM. 340,000 tested, 0.3% active;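 active means fluorescence-ratio B-score plate-corrected deviation score at least 3 library SD below zero, with starting fluorescence score within 5 deviations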;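 further: channel opened by trigger with iodide after compound preincubation; score built on the fluorescence ratio of max minus min over baseline; more negative score means more quench and so TMEM16A activation or potentiation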
TMEM16A reconf: re-confirmation of mouse TMEM16A chloride channel inhibitors | inhibition, % at 10 µM | shares compounds with TMEM16A inh | AID 652189 | HEK293 TMEM16A/YFP-H148Q, iodide quench fluorescence; ionomycin added to raise cell calcium | 2,300 tested, 39% active;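 active means mean duplicate percent inhibition, scaled so buffer wells are 0 and the reference blocker 100, over three buffer SD above buffer mean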
TMEM16A Ca cntr: counter-screen for TMEM16A inhibitors: effect on calcium mobilization | TMEM16A/YFP HEK293, Fluo4 calcium mobilization | 2,300 tested, 2% active | shares compounds with TMEM16A inh | calcium response (% of ionomycin), % at 10 µM;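 active means duplicate-averaged calcium signal over 20% of the ionomycin maximum, relative to buffer baseline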;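 further: each well's signal is peak minus trough fluorescence divided by its pre-addition baseline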
Parental YFP cnt: acts in parental YFP-HEK293 cells lacking TMEM16A, counter-screen; shares compounds with TMEM16A inh; 2,300 tested, under 10 active; iodide YFP quench, ionomycin; YFP ratio F(max-min)/F0 at 10 µM;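 active means yellow fluorescent protein signal ratio exceeding the buffer control mean by over 5 SD of those controls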;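 further: ratio is mean of duplicate wells from kinetic YFP trace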
ClC-1 inh: selectivity of TMEM16A inhibitors: inhibition of rat ClC-1 chloride channel; CHO ClC-1-YFP, iodide influx fluorescence quench; iodide control reads 0, buffer control 100; shares compounds with TMEM16A inh; 2,300 tested, under 10 active; ratio percent, % at 10 µM; AID 652236;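 active means duplicate-mean ratio percent above the mean of iodide-only control wells, which defines zero, plus 5 of their SD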;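 further: higher percent means stronger block of ClC-1 iodide influx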
Numbers stand for hits.

Screening O=C(Nn1c(-c2ccc(Br)cc2)nc2ccccc2c1=O)c1ccc([N+](=O)[O-])cc1 returned ABCB6 inh 2 inactive, TMEM16A inh 25, iPSC survival up inactive, DAGLB inh inactive, TMEM16A act inactive, TMEM16A reconf inactive, TMEM16A Ca cntr inactive, Parental YFP cnt inactive and ClC-1 inh inactive.
O=C(NCCC1=CCCCC1)c1ccc(Cl)c(S(=O)(=O)Nc2ccccc2)c1 was read as ABCB6 inh 2 inactive, TMEM16A inh 100, iPSC survival up inactive, DAGLB inh inactive, TMEM16A act inactive, TMEM16A reconf inactive, TMEM16A Ca cntr inactive, Parental YFP cnt inactive and ClC-1 inh inactive.
Screening CN1CCN(CCNC(=O)Cn2c(=O)c3cccn3c3ccc(F)cc32)CC1 returned ABCB6 inh 2 inactive, TMEM16A inh inactive, iPSC survival up inactive, DAGLB inh inactive and TMEM16A act inactive.
Cc1ccc(NC2=C(Cl)C(=O)c3ccccc3C2=O)cc1 was read as ABCB6 inh 2 inactive, TMEM16A inh inactive, iPSC survival up inactive, DAGLB inh inactive and TMEM16A act inactive.
O=C(Nc1cccc(C(F)(F)F)c1)c1cccnc1NCCc1ccccc1 was read as ABCB6 inh 2 inactive, TMEM16A inh 25, iPSC survival up inactive, DAGLB inh inactive, TMEM16A act inactive, TMEM16A reconf inactive, TMEM16A Ca cntr inactive, Parental YFP cnt inactive and ClC-1 inh inactive.
For CC(C)Sc1nc(N2CCOCC2)c2c(c1C#N)CC(C)(C)SC2 the results were ABCB6 inh 2 inactive, TMEM16A inh inactive, iPSC survival up inactive, DAGLB inh inactive and TMEM16A act inactive.
Screening COc1ccc(N=Cc2c(O)ccc3ccccc23)cc1 returned ABCB6 inh 2 inactive, TMEM16A inh inactive, iPSC survival up inactive, DAGLB inh inactive, TMEM16A act inactive, TMEM16A reconf inactive, TMEM16A Ca cntr inactive, Parental YFP cnt inactive and ClC-1 inh inactive.
For NS(=O)(=O)c1ccc(NC(=S)NC2CCCCCC2)cc1 the results were ABCB6 inh 2 inactive, TMEM16A inh inactive, iPSC survival up inactive, DAGLB inh inactive and TMEM16A act inactive.
CC(N)c1csc(NC(=O)Nc2cccc(C(F)(F)F)c2)n1 (stereo unspecified) was read as ABCB6 inh 2 inactive and iPSC survival up inactive.
Screening Cc1ccc(-c2csc(Nc3ccccn3)n2)cc1 returned ABCB6 inh 2 inactive, TMEM16A inh inactive, iPSC survival up inactive, DAGLB inh inactive and TMEM16A act inactive.
Screening COc1ccccc1CNC(=O)COC(=O)c1ccc2c(=O)n3c(nc2c1)CCCCC3 returned ABCB6 inh 2 inactive, iPSC survival up inactive, DAGLB inh inactive and TMEM16A act inactive.
COC(=O)c1ccc2c(c1)NC(=O)C(N1CCOCC1)S2 (stereo unspecified) was read as ABCB6 inh 2 inactive, TMEM16A inh inactive, iPSC survival up inactive, DAGLB inh inactive and TMEM16A act inactive.
Nc1c(C(=O)Nc2nccs2)sc2nc(-c3cccs3)cc(C(F)(F)F)c12 was read as ABCB6 inh 2 inactive, TMEM16A inh inactive, iPSC survival up inactive, DAGLB inh inactive, TMEM16A act inactive, TMEM16A reconf inactive, TMEM16A Ca cntr inactive, Parental YFP cnt inactive and ClC-1 inh inactive.
`Cc1nc2ccc(NC(=O)c3sccc3C)cc2s1` gave ABCB6 inh 2 inactive, TMEM16A inh 25, iPSC survival up inactive, DAGLB inh inactive, TMEM16A act inactive, TMEM16A reconf inactive, TMEM16A Ca cntr inactive, Parental YFP cnt inactive and ClC-1 inh inactive.
`CCCCN(C(=O)CCn1c(=O)oc2ccccc21)c1ccccc1` gave ABCB6 inh 2 inactive, TMEM16A inh inactive, iPSC survival up inactive, DAGLB inh inactive and TMEM16A act inactive.
`CCN(CC)S(=O)(=O)c1cccc(C(=O)Nc2nc3cc4c(cc3s2)OCCO4)c1` gave ABCB6 inh 2 inactive, TMEM16A inh 100, iPSC survival up inactive, DAGLB inh inactive, TMEM16A act inactive, TMEM16A reconf 20%, TMEM16A Ca cntr inactive, Parental YFP cnt inactive and ClC-1 inh inactive.
For Cc1ccc(C(=O)N2CCCC(C(=O)c3ccc(Oc4ccccc4)cc3)C2)cn1 (stereo unspecified) the results were ABCB6 inh 2 inactive, TMEM16A inh 100, iPSC survival up inactive, DAGLB inh inactive, TMEM16A act inactive, TMEM16A reconf 29.0%, TMEM16A Ca cntr inactive, Parental YFP cnt inactive and ClC-1 inh inactive.
`Cc1sc2ncnc(N3CCN(S(=O)(=O)c4ccc(F)cc4)CC3)c2c1C` gave ABCB6 inh 2 inactive, TMEM16A inh 100, iPSC survival up inactive, DAGLB inh inactive, TMEM16A act inactive, TMEM16A reconf inactive, TMEM16A Ca cntr inactive, Parental YFP cnt inactive and ClC-1 inh inactive.
Screening CCOC(=O)Cc1cc(=O)[nH]n(-c2ccccc2)c1=O returned ABCB6 inh 2 inactive, iPSC survival up inactive, DAGLB inh inactive and TMEM16A act inactive.
For O=C(c1ccco1)N1CCN(C(=O)C2CCN(S(=O)(=O)c3cccc4nsnc34)CC2)CC1 the results were ABCB6 inh 2 inactive, TMEM16A inh 100, iPSC survival up inactive, DAGLB inh inactive, TMEM16A act inactive, TMEM16A reconf inactive, TMEM16A Ca cntr inactive, Parental YFP cnt inactive and ClC-1 inh inactive.
O=C(CCl)Nc1cc(SCC(O)CO)cc([N+](=O)[O-])c1 (stereo unspecified) was read as ABCB6 inh 2 inactive, iPSC survival up inactive, DAGLB inh inactive and TMEM16A act inactive.
`Cc1ccccc1C(=O)NNC(=S)NC(=O)COc1ccccc1` gave ABCB6 inh 2 inactive, TMEM16A inh 25, iPSC survival up inactive, DAGLB inh inactive, TMEM16A act inactive, TMEM16A reconf 34.5%, TMEM16A Ca cntr 79.5%, Parental YFP cnt inactive and ClC-1 inh inactive.
Screening Cc1ccc(S(=O)(=O)N/N=C/c2c[nH]c3ccccc23)cc1 returned ABCB6 inh 2 inactive, TMEM16A inh 25, iPSC survival up inactive, DAGLB inh inactive, TMEM16A act inactive, TMEM16A reconf 28.0%, TMEM16A Ca cntr inactive, Parental YFP cnt inactive and ClC-1 inh inactive.

Bioassay records as filed in PubChem BioAssay.
